# Results published in paper PMC5540273 (PLoS ONE, 2017).
# Tests used:
# Settings in all cases: concentration: 1 μM, replicates: in singlicate; n = 1
# TNNI3K = system: TNNI3K
# TRKA = system: T1, TRKA
# T1 construct: gene NTRK1
# TRKB = system: TRKB
# TRKC = system: T2, TRKC
# T2 construct: gene NTRK3
# TRPM6 = system: TRPM6
# TSSK1B = system: TSSK1B
# TSSK3 = system: TSSK3
# TTK = system: TTK
# TXK = system: TXK
# [1] = system: TYK2(JH1domain-catalytic)
# [2] = system: TYK2(JH2domain-pseudokinase)
# TYRO3 = system: TYRO3
# ULK1 = system: ULK1
# ULK2 = system: ULK2
# ULK3 = system: ULK3
# VEGFR2 = system: T3, VEGFR2
# T3 construct: gene KDR
# VPS34 = system: T4, VPS34
# T4 construct: gene PIK3C3
# VRK2 = system: VRK2
# WEE1 = system: WEE1
# WEE2 = system: WEE2
# 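Note: KINOMEscan kinase panel screen.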
Compound,%Inh (TNNI3K),%Inh (TRKA),%Inh (TRKB),%Inh (TRKC),%Inh (TRPM6),%Inh (TSSK1B),%Inh (TSSK3),%Inh (TTK),%Inh (TXK),%Inh [1],%Inh [2],%Inh (TYRO3),%Inh (ULK1),%Inh (ULK2),%Inh (ULK3),%Inh (VEGFR2),%Inh (VPS34),%Inh (VRK2),%Inh (WEE1),%Inh (WEE2)
CCn1c(-c2nonc2N)nc2c(C#CC(C)(C)O)nc(OC[C@H](N)c3ccccc3)cc21 [GSK943949],0%,18%,0%,18%,0%,49%,82%,15%,8%,19%,0%,0%,0%,0%,1%,1%,16%,0%,1%,2%
COCCOCCOc1cc2ncc3c4ccc(C#N)cc4[nH]c3c2cc1OC,9%,98%,90%,78%,0%,0%,0%,26%,4%,0%,41%,8%,79%,99.4%,65%,0%,0%,9%,3%,15%
COc1cc(Nc2nccc(-c3c(-c4cccc(NC(=O)c5c(F)cccc5F)c4)nn4ccccc34)n2)cc(OC)c1OC [GSK323521],3%,78%,35%,40%,16%,0%,20%,10%,0%,0%,0%,0%,0%,0%,18%,0%,12%,0%,0%,6%
CC(=O)N1CCN(c2ccc(Nc3nccc(-c4sc(C(C)C)nc4-c4cccc(NS(=O)(=O)c5cccc(Cl)c5)c4)n3)cn2)CC1 [GSK1660437],22%,45%,0%,0%,41%,10%,4%,56%,20%,29%,0%,40%,37%,4%,62%,26%,0%,0%,0%,0%
Cn1cc(-c2ccc3c(c2)CCN3C(=O)Cc2cccc(Cl)c2)c2c(N)ncnc21 [GSK2606590],0%,73%,54%,57%,0%,20%,17%,30%,0%,10%,13%,0%,11%,0%,18%,49%,1%,0%,0%,0%
CCCCc1nn2ncccc2c1-c1ccnc(Nc2ccc(N3CCN(C)CC3)cc2)n1 [GW684941],41%,88%,78%,66%,61%,9%,7%,50%,74%,44%,93%,1%,23%,6%,17%,94%,15%,50%,4%,9%
COc1ccc(Nc2nccc(NCCNC(=O)c3cc4ccccc4s3)n2)cc1 [GSK1379896],13%,18%,0%,0%,34%,0%,20%,0%,0%,25%,0%,11%,14%,0%,0%,0%,18%,17%,14%,0%
Cl.Cl.NCC(NCc1ccc(-c2ccnc3[nH]ccc23)s1)c1ccccc1 (centres unmarked) [GSK1321565],0%,98.5%,72%,70%,0%,38%,16%,0%,25%,80%,43%,0%,67%,9%,15%,17%,7%,20%,13%,0%
CSc1cccc2c(-c3ccncn3)c(-c3ccc(F)cc3)nn12 [GW514786],6%,16%,0%,0%,17%,0%,22%,8%,0%,0%,24%,0%,0%,0%,3%,0%,14%,23%,6%,1%
Cn1cc(-c2ccc3c(c2)CCN3C(=O)Cc2cccc(F)c2)c2c(N)ncnc21 [GSK2603358],0%,34%,55%,50%,0%,5%,11%,67%,25%,22%,64%,0%,14%,0%,27%,75%,0%,23%,0%,0%
